ERa coact pot: enhances coactivator binding to human estrogen receptor alpha; TR-FRET ERalpha-LBD/SRC-Cy5 coactivator binding, 2 h; 100 = basal binding, no effect; AID 639; coactivator binding (% of control), % at 25.6 µM; 86,000 tested, 1.3% active; in the data active means activity above about 200%;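 further: binding measured in presence of low estradiol as agonist stimulus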
hDAT+cocaine: modulates human dopamine transporter uptake under cocaine; AID 449768; Q01959; B-score at 10 µM; 110,000 tested, 1.3% active; LLC-PK1 hDAT cells, [14C]-dopamine uptake with cocaine IC80; actives deviate in either direction;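 active means Z score or B-score, a plate-position-corrected score, falls beyond the plate's 99.7% confidence bounds, in either direction; inactive means both scores lie inside the 99.7% bounds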
Target sequence (Q01959 whole entry, looked up): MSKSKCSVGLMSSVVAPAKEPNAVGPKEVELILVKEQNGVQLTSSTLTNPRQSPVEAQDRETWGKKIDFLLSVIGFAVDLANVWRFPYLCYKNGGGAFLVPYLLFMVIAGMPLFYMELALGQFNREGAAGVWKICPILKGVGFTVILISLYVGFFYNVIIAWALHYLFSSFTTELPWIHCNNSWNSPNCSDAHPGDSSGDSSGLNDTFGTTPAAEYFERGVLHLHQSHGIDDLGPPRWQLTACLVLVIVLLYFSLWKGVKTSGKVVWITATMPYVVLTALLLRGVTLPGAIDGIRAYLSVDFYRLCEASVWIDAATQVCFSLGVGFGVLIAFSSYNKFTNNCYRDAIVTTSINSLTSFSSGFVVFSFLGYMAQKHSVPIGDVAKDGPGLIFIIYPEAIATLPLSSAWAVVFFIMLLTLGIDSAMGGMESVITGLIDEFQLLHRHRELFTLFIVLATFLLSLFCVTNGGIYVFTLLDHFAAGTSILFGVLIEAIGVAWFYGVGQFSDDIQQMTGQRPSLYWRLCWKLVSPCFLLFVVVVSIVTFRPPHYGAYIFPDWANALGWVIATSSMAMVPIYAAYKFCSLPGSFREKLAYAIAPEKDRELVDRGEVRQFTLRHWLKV
ERb SRC1 inh: blocks coactivator binding to human estrogen receptor beta | Q92731 | TR-FRET ER-beta LBD / SRC1-Cy5 peptide binding; receptor agonist-loaded with 1 µM estradiol | inhibition, % at 25.6 µM | 86,000 tested, 1.3% active;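 active means compounds whose percent inhibition of the receptor-coactivator binding signal exceeds about 50% in the single-dose screen, limit read from the data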
ERa SRC1 inh: ER-alpha (human) coactivator binding inhibition; P03372; TR-FRET ER-alpha LBD / SRC-1 peptide, estradiol-bound; 86,000 tested, 1.7% active; inhibition, % at 25.6 µM; in the data active means inhibition above about 50%
MT1-MMP txn act: MT1-MMP promoter transcription activation | HT1080 MT1-MMP promoter luciferase reporter, luminescence, overnight; stronger effect = higher value | activation factor at 10 µM | 86,000 tested, 0.16% active;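 active means activation factor of at least 2 for MT1-MMP transcription at 10 µM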
Each line names hits and unclear results; the compound was inactive in the other large screens; [ ] = dose if it differs, or a comment. An excerpt weighted towards active compounds, which were near 3.8% of everything screened.

N#CC1=C(N)C(C#N)(C#N)[C@H](c2ccncc2)[C@H]2CN(C(=O)OCc3ccccc3)CC=C12	hDAT+cocaine 2.8 (no result: ERa coact pot, ERb SRC1 inh, ERa SRC1 inh)
Cc1ccccc1Nc1nc(N)nc(CSc2nc3ccccc3c(=O)n2CCCO)n1	hDAT+cocaine 2.7
COCc1cc(C)nc(SCC(=O)Nc2ccc(C)c(C)c2)c1C#N	ERa coact pot 208[fluorescence artefact?]
O=C(Nc1ccc2c(c1)OCCO2)c1cc2sccc2n1Cc1ccccc1	none
CCN(CC)CC(=O)Nc1ccc(-c2nc3cc(NC(=O)CN(CC)CC)ccc3o2)cc1	none
O=C(C1=C(O)C(=O)N(Cc2ccco2)C1c1ccccc1)c1cccs1 (stereo not drawn)	none
O=C1N[C@@H](Cc2ccccc2)C(=O)N2[C@H]1C[C@]1(Br)c3ccccc3N(S(=O)(=O)c3ccc(F)cc3)[C@H]21	none (no result: ERa coact pot, ERb SRC1 inh, ERa SRC1 inh, MT1-MMP txn act)
O=c1cc(CN2CCN(Cc3ccccc3)CC2)c2cc(Cl)ccc2o1	ERb SRC1 inh 60[fluorescence artefact?]
COc1ccc(CCN2C(=O)c3ccncc3C2=O)cc1OC	none
CCCc1cc(=O)oc2cc(OCC(=O)Nc3cc(C)on3)ccc12	ERa coact pot 819.8[fluorescence artefact?]
Cc1c(NC(=O)C2(C)CCCCC2)c(=O)n(-c2ccccc2)n1C	none
CCOc1ccc(OCC)c(NC(=O)CSc2nc3c(c(=O)n(C)c(=O)n3C)n2C)c1	none (no result: hDAT+cocaine)
O=C(N/C(=C/c1ccco1)C(=O)N1CCCCC1)c1cccs1	none (no result: ERa coact pot, ERb SRC1 inh, ERa SRC1 inh, MT1-MMP txn act)
CCc1nnc(NC(=O)c2ccc(-c3cc(C(F)(F)F)ccc3Cl)o2)s1	none (no result: ERa coact pot, ERb SRC1 inh, ERa SRC1 inh, MT1-MMP txn act)
COc1ccc2nc(NC(=O)C3CCCN(S(=O)(=O)c4c(C)noc4C)C3)sc2c1 (stereo not drawn)	ERb SRC1 inh 83[fluorescence artefact?]
O=c1ccc2cc3c([nH]c4ccc(Br)cc43)oc-2c1O	ERb SRC1 inh 74[fluorescence artefact?], ERa SRC1 inh 72[fluorescence artefact?]
CCn1c(COc2ccc(C)cc2)nnc1SCc1ccc(C#N)cc1	hDAT+cocaine 3
Cc1c(C(=O)Nc2ccccc2-c2ccccc2)cccc1[N+](=O)[O-]	none (no result: ERa coact pot, ERb SRC1 inh, ERa SRC1 inh, MT1-MMP txn act)
O=C(Nc1ccccc1C(=O)O)c1ccccc1	ERb SRC1 inh 50.6
COc1ccc2[nH]c(C)c(C(=O)CN3CCc4cc(OC)c(OC)cc4C3)c2c1	none (no result: ERa coact pot, ERb SRC1 inh, ERa SRC1 inh)
Cc1cc(C)n2nc(Nc3ccccc3)cc2n1	MT1-MMP txn act 2
Cc1ccc(NC(=O)Cn2c(=O)oc3cc(S(=O)(=O)N4CCC(C)CC4)ccc32)cc1C	ERb SRC1 inh 62[fluorescence artefact?] (no result: MT1-MMP txn act)
CC(=O)Nc1cccc(-c2nnc(-c3ccccc3)o2)c1	hDAT+cocaine -8.4
Cc1ccc(-c2cc(-c3ccc(Cl)cc3)c(C#N)c(N)n2)o1	none
Cc1ccc(-n2c(C)cc(/C=c3/sc4nc5ccccc5n4c3=O)c2C)cc1	none
COc1ccc(C(=O)Nc2ccc3c(c2)Cc2ccccc2-3)cc1	none (no result: ERa coact pot, ERb SRC1 inh, ERa SRC1 inh, MT1-MMP txn act)
Oc1ccc(C2Nc3cccc4cccc(c34)N2)c(O)c1	none
CCCCOc1cccc(NC(=O)CSc2nccn2C)c1	hDAT+cocaine 2.74
COc1ccc(N2CCN(C(=O)CCCn3c(=O)[nH]c4ccsc4c3=O)CC2)cc1	ERb SRC1 inh 74.6 (no result: MT1-MMP txn act)
Cc1cccc(OCc2nnc(SCc3cc(=O)n4cc(Br)ccc4n3)o2)c1	ERa coact pot 203.0
COc1ccc(C2c3sc(=O)[nH]c3SC3C4CCC(C4)C23)cc1OC (stereo not drawn)	none
CCOC(=O)c1c(C)oc2c1c(C(c1cccnc1)N1CCCCC1)c(O)c1ccccc12 (stereo not drawn)	ERb SRC1 inh 67.2, ERa SRC1 inh 67.8
Cc1nc2ccccc2n2c(-c3ccccc3)c3c(=O)n(C)c(=O)n(C)c3c12	none
Cc1ccc(S(=O)(=O)NCCn2c(C)cc3ccccc32)cc1	ERa coact pot 376 (no result: hDAT+cocaine)
NC(=O)CC(NC(=O)c1cccc(Br)c1)c1ccc(NCCN2CCOCC2)c([N+](=O)[O-])c1 (stereo not drawn)	none (no result: ERa coact pot, ERb SRC1 inh, ERa SRC1 inh, MT1-MMP txn act)
COc1ccc(-c2ccc(-c3nnc(-c4ccncc4)o3)cc2)cc1	ERa SRC1 inh 56.2[fluorescence artefact?] (no result: hDAT+cocaine)
Cc1c(NC(=O)C23CC4CC(CC(C)(C4)C2)C3)c(=O)n(-c2ccccc2)n1C	MT1-MMP txn act 2
COc1ccc(N2CCCn3c2nc2c3c(=O)n(CCc3ccccc3)c(=O)n2C)cc1	none
CCN(Cc1cc2cc(OC)ccc2[nH]c1=O)C(=O)Cc1ccc(OC)cc1	hDAT+cocaine -3.2
O=C1c2ccccc2C(Nc2ccc3c(c2)OCCO3)N1Cc1ccc2c(c1)OCO2 (stereo not drawn)	none
COc1cccc(OC)c1C(=O)NC(=S)Nc1ccc2c(c1)Cc1ccccc1-2	ERa coact pot 202
CN(C)c1ccc(/C=N/c2cc(-c3ccccc3)nn2-c2ccccc2)cc1	none (no result: ERa coact pot, ERb SRC1 inh, ERa SRC1 inh, MT1-MMP txn act)
CC(=O)n1cc([C@@H]2C=C(C(=O)NCc3ccccc3)O[C@H](OCc3ccc(CO)cc3)C2)c2ccccc21	hDAT+cocaine 2.16 (no result: ERa coact pot, ERb SRC1 inh, ERa SRC1 inh, MT1-MMP txn act)
COc1ccccc1Nc1nc(N)nc(CN2CCN(c3ccccc3F)CC2)n1	hDAT+cocaine 2.81
C[C@H](NC(=O)c1nc[nH]c1C(=O)NCCCCCNC(=O)OC(C)(C)C)C(=O)OC(C)(C)C	none (no result: ERa coact pot, ERb SRC1 inh, ERa SRC1 inh, MT1-MMP txn act)
O=C(Nc1cccnc1)Nc1ccc(F)c(Cl)c1	hDAT+cocaine -4.3
COC(=O)c1ccc(C(/C=C/[C@@H](C)C(=O)NCc2cc(C)n(C)n2)NC(=O)OCc2ccccc2)cc1 (stereo partly drawn)	none (no result: ERa coact pot, hDAT+cocaine, ERb SRC1 inh, ERa SRC1 inh)
Cn1nc(C(F)(F)F)c(C#N)c1N1CCN(c2cccc(C(F)(F)F)c2)CC1	none (no result: MT1-MMP txn act)
CC(C)NC(=O)c1noc2cc([N+](=O)[O-])ccc12	none (no result: ERa coact pot, ERb SRC1 inh, ERa SRC1 inh, MT1-MMP txn act)
COC(=O)COc1ccc(S(=O)(=O)Nc2ccc3c(c2)OCO3)cc1	ERa SRC1 inh 67
CC(C)CCNC(=O)c1nnc(Cc2ccc(Cl)cc2)o1	none (no result: MT1-MMP txn act)
C[C@H]1CC[C@H]2C(=O)N[C@H](Cc3ccccc3)C(=O)N2[C@@H]1c1ccccc1	none (no result: ERa coact pot, ERb SRC1 inh, ERa SRC1 inh, MT1-MMP txn act)
C[C@@H]1CC=C[C@H]2[C@H]1C(=O)N(Cc1ccccc1)[C@H]2c1ccc(/C=C/c2ccccc2)cc1F	none (no result: ERa coact pot, ERb SRC1 inh, ERa SRC1 inh, MT1-MMP txn act)
CCC1=C(OC(=O)N(CC)CC)N2C(=O)OC(=NCc3ccccc3)[C@]2(C)[C@H]2C1=CC[C@H]1C(=O)N(c3ccccc3)C(=O)[C@H]12	hDAT+cocaine 1.85 (no result: ERa coact pot, ERb SRC1 inh, ERa SRC1 inh)
CC(O)[C@H]1CNC(=O)C(=O)N1CCCCC1CCCCC1 (stereo partly drawn)	none (no result: ERa coact pot, ERb SRC1 inh, ERa SRC1 inh, MT1-MMP txn act)
COC(=O)C1(Cc2ccccc2)C2c3cc(C(=O)N4CCCC4)n(Cc4ccc(OC(F)(F)F)cc4)c3CC2CN1C(=O)c1ccccc1 (stereo not drawn)	none (no result: ERa coact pot, hDAT+cocaine, ERb SRC1 inh, ERa SRC1 inh)
Nc1[nH]n(-c2ccccc2)c(=O)c1N=Nc1ccccc1[N+](=O)[O-]	ERb SRC1 inh 52, ERa SRC1 inh 88[fluorescence artefact?]
O=C(C1=C[C@H](c2csc3ccccc23)C[C@H](OCCCCO)O1)N1CCN(Cc2ccc3c(c2)OCO3)CC1	hDAT+cocaine 2.63 (no result: ERa coact pot, ERb SRC1 inh, ERa SRC1 inh, MT1-MMP txn act)
COCCNC(=O)CSc1ncnc2sccc12	none
Cc1ccccc1-c1nc(S(=O)(=O)c2ccc(Cl)cc2)c(NCCN2CCOCC2)o1	hDAT+cocaine 1.9
Cc1cc(S(=O)(=O)N(Cc2ccccn2)Cc2ccco2)ccc1-n1cnnn1	hDAT+cocaine 2.6
CC1CCN(CC(=O)Nc2cccc([N+](=O)[O-])c2)CC1	hDAT+cocaine -2.8 (no result: ERa coact pot, ERb SRC1 inh, ERa SRC1 inh, MT1-MMP txn act)
CS(=O)(=O)N(CC(=O)Nc1ccc(CC#N)cc1)c1ccc(C23CC4CC(CC(C4)C2)C3)cc1	none (no result: ERa coact pot, ERb SRC1 inh, ERa SRC1 inh, MT1-MMP txn act)
COc1cc(OC)c2ccc(=O)oc2c1C(CCN1CCN(c2ccccc2)CC1)c1ccc(N(C)C)cc1 (stereo not drawn)	none (no result: ERa coact pot, ERb SRC1 inh, ERa SRC1 inh, MT1-MMP txn act)
